Experiment [1] addresses human Adenosine A2a Receptor (AdoRA2a), ADORA2A (gene 135) (UniProt P29274). The experiment is described as follows: NVS_GPCR_hAdoRA2a: NovaScreen (NVS) G Protein-Coupled Receptor Assay for human Adenosine A2a Receptor (AdoRA2a) (AID 2283256). The method in brief:
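HEK293-derived receptor preparation, radioligand displacement, 1.5 h, filtration + scintillation read. Loss of bound signal scored vs DMSO. Single-point 25 uM in duplicate first, then concentration-response for actives.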

The subject of experiment [2] is bovine Histamine 1 Receptor (H1), gene 281231. The experiment is described as follows: NVS_GPCR_bH1: NovaScreen (NVS) G Protein-Coupled Receptor Assay for bovine Histamine 1 Receptor (H1) (AID 2283246). The method in brief:
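Hits from a 25 uM duplicate primary screen were retested in concentration series (top 50 uM); binding measured as scintillation-counted displacement of radioligand from bovine cerebellar membranes after 1 h, normalised to DMSO.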

Experiment [3] is described as follows: NVS_GPCR_bNPY_NonSelective: NovaScreen (NVS) G Protein-Coupled Receptor Assay for bovine Neuropeptide Y (NPY) Receptor, Non-selective Binding (AID 2283245). A digest of the protocol: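 Displacement of radioligand from bovine hippocampal membrane receptors, read by filtration and scintillation counting after 1 hour. Concentration-response to a top of 50 uM followed a 25 uM duplicate primary screen. Loss of signal versus DMSO.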

Experiment [4] deals with guinea pig Muscarinic, Peripheral (Mperiperal) Receptor, Non-selective Binding, gene 100379235. Nature of the experiment: NVS_GPCR_gMPeripheral_NonSelective: NovaScreen (NVS) G Protein-Coupled Receptor Assay for guinea pig Muscarinic, Peripheral (Mperiperal) Receptor, Non-selective Binding (AID 2283250). The method in brief: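 Screened in duplicate at 25 uM, hits retested in concentration series to 50 uM max, using bladder membrane radioligand displacement from guinea pig. Filtration and scintillation counting 1 h post-dose, fitted relative to DMSO.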

Experiment [5] deals with guinea pig Opioid, Kappa 1 Receptor (OpiateK), OPRK1 (gene 100135587) (UniProt P41144). The experiment is described as follows: NVS_GPCR_gOpiateK: NovaScreen (NVS) G Protein-Coupled Receptor Assay for guinea pig Opioid, Kappa 1 Receptor (OpiateK) (AID 2283252).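 Further: radioligand displacement from kappa opioid receptor in guinea pig cerebellar membranes; active means reduced radioligand binding relative to DMSO.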 A digest of the protocol: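 Radioligand competition binding using guinea pig cerebellum membrane fraction; 2 h exposure; filter radiodetection. Single concentration 25 uM (duplicate), follow-up concentration-response for actives.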

Experiment [6] has as its target human Serotonin, 5-Hydroxytryptamine Receptor 6 (5HT6), HTR6 (gene 3362) (UniProt P50406). The experiment is described as follows: NVS_GPCR_h5HT6: NovaScreen (NVS) G Protein-Coupled Receptor Assay for human Serotonin, 5-Hydroxytryptamine Receptor 6 (5HT6) (AID 2283253). A digest of the protocol: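 Filter scintillation counting of radioligand displacement from HEK293-expressed 5HT6, 1 hour post-dose, with loss of signal relative to DMSO. Single 25 uM duplicates first, with concentration series for confirmation.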

Experiment [7] deals with human Adrenergic, Alpha 2A Receptor (Adra2A), ADRA2A (gene 150) (UniProt P08913). Nature of the experiment: NVS_GPCR_hAdra2A: NovaScreen (NVS) G Protein-Coupled Receptor Assay for human Adrenergic, Alpha 2A Receptor (Adra2A) (AID 2283257). A digest of the protocol: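 Displacement of a specific radioligand from HT29 membrane protein was counted by filter scintillation after 1 h. Compounds were screened in duplicate at 25 uM, and actives were retested in concentration series. Fitting was positive-direction against DMSO.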

Experiment [8] concerns the target human Adrenergic, Alpha 2c Receptor (Adra2C), ADRA2C (gene 152) (UniProt P18825). Nature of the experiment: NVS_GPCR_hAdra2C: NovaScreen (NVS) G Protein-Coupled Receptor Assay for human Adrenergic, Alpha 2c Receptor (Adra2C) (AID 2283259). A digest of the protocol: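 Screened first in duplicate at 25 uM, with actives then run as concentration series. Membranes from Sf9 cells were exposed for 1 h, and displacement of radioligand was counted after filtration, using DMSO as baseline.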

Experiment [9] deals with sheep Cyclooxygenase-1 (Cox1), PTGS1 (gene 443551) (UniProt P05979). The experiment is described as follows: NVS_ENZ_oCOX1: NovaScreen (NVS) Enzymatic Assay for sheep Cyclooxygenase-1 (Cox1) (AID 2283239).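 Further: actives reduce cyclooxygenase activity so potencies are for inhibitors.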 The method in brief:
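Ovine seminal vesicle extract; absorbance (colorimetric) enzyme read-out at 0.66 h post-dose. Primary: single conc 25 uM, duplicate. Follow-up: concentration series on actives. Activity = signal loss vs DMSO baseline.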

Experiment [10] addresses Adenosine receptor A1 (Bos taurus) (UniProt P28190). Nature of the experiment: NVS_GPCR_bAdoR_NonSelective: NovaScreen (NVS) G Protein-Coupled Receptor Assay for bovine Adenosine Receptor (AdoR), Non-selective Binding (AID 2283244). The method in brief: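 Cell-free binding with membranes from bovine striatum: radioligand displaced by test chemical, read after 1 h by filtration and scintillation. Single-point 25 uM duplicate primary, 50 uM top concentration in follow-up curves, DMSO baseline.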

For experiment [11], the target named is human Serotonin, 5-Hydroxytryptamine Receptor 5A (5HT5A), HTR5A (gene 3361) (UniProt P47898). The experiment is described as follows: NVS_GPCR_h5HT5A: NovaScreen (NVS) G Protein-Coupled Receptor Assay for human Serotonin, 5-Hydroxytryptamine Receptor 5A (5HT5A) (AID 2283251). The method in brief: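 Membranes from HEK293 cells, radioligand binding read by filtration and scintillation after 1 h. Single-concentration duplicate testing at 25 uM, then concentration-response for actives; positive-direction fitting relative to DMSO.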

Experiment [12] deals with human Adenosine A1 Receptor (AdoRA1), ADORA1 (gene 134) (UniProt P30542). The experiment is described as follows: NVS_GPCR_hAdoRA1: NovaScreen (NVS) G Protein-Coupled Receptor Assay for human Adenosine A1 Receptor (AdoRA1) (AID 2283254). A digest of the protocol:
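Radioligand binding was run on human cortical membranes, cell-free, with filter-based scintillation counting 1 h after dosing. The primary screen was duplicate at 25 uM, followed by concentration series. Signal loss versus DMSO was fitted positive-direction.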

Experiment [13] concerns the target human Serotonin, 5-Hydroxytryptamine Receptor 7 (5HT7), HTR7 (gene 3363) (UniProt P34969). The experiment is described as follows: NVS_GPCR_h5HT7: NovaScreen (NVS) G Protein-Coupled Receptor Assay for human Serotonin, 5-Hydroxytryptamine Receptor 7 (5HT7) (AID 2283255).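 Further: hits reduce specific radioligand binding relative to DMSO.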 The method in brief: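 Filter-bound radioactivity counted after 1 h, with loss of specific radioligand binding fitted against DMSO. Membrane protein came from CHO cells expressing human 5HT7. Chemicals were tested first at 25 uM in duplicate, then in concentration series if active.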

Experiment [14] addresses human Adrenergic, Beta 1 Receptor (Adrb1), ADRB1 (gene 153) (UniProt P08588). The experiment is described as follows: NVS_GPCR_hAdrb1: NovaScreen (NVS) G Protein-Coupled Receptor Assay for human Adrenergic, Beta 1 Receptor (Adrb1) (AID 2283258). A digest of the protocol: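 Membranes/protein extracted from human neuroepithelioma cells, radioligand competition binding read by filtration and scintillation 2 h post-dose. Single 25 uM duplicate screen, then concentration-response follow-up; DMSO as negative control.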

Experiment [15] concerns the target human Serotonin, 5-Hydroxytryptamine Receptor 2A (5HT2A), HTR2A (gene 3356) (UniProt P28223). Nature of the experiment: NVS_GPCR_h5HT2A: NovaScreen (NVS) G Protein-Coupled Receptor Assay for human Serotonin, 5-Hydroxytryptamine Receptor 2A (5HT2A) (AID 2283249). The method in brief:
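Radioligand displacement on human cortex tissue extract, counted by filtration and scintillation 1.5 h post-dosing. Initial single-concentration screen at 25 uM in duplicate, concentration series in follow-up; DMSO as baseline.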

For experiment [16], the system named is bovine Angiotensin II Receptor Type 2 (AT2), gene 407157. The experiment is described as follows: NVS_GPCR_bAT2: NovaScreen (NVS) G Protein-Coupled Receptor Assay for bovine Angiotensin II Receptor Type 2 (AT2) (AID 2283240). A digest of the protocol:
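Radioligand displacement on bovine cerebellar membranes, 1 hour incubation, filter-based scintillation counting; loss of signal vs DMSO. Duplicate single-point screen at 25 uM, then concentration-response to 50 uM maximum.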

Experiment [17] deals with guinea pig Leukotriene D4 Receptor (LTD4), CYSLTR1 (gene 100135514) (UniProt Q2NNR5). The experiment is described as follows: NVS_GPCR_gLTD4: NovaScreen (NVS) G Protein-Coupled Receptor Assay for guinea pig Leukotriene D4 Receptor (LTD4) (AID 2283248). A digest of the protocol: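 Guinea pig lung membrane preparation; bound radioligand measured by filter scintillation after 1 h, loss of signal versus DMSO marking displacement. Compounds tested at 25 uM in duplicate, hits retested to max 50 uM.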

In experiment [18] the test system is guinea pig Leukotriene B4 Receptor (LTB4), gene 100379538. Nature of the experiment: NVS_GPCR_gLTB4: NovaScreen (NVS) G Protein-Coupled Receptor Assay for guinea pig Leukotriene B4 Receptor (LTB4) (AID 2283247). The method in brief:
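Membranes from guinea pig spleen incubated 2 h with radioligand and compound; bound counts measured by filtration and scintillation. Screened first at 25 uM in duplicate, then actives titrated to a 50 uM top concentration relative to DMSO.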

Experiment [19] deals with rat Constitutive Nitric Oxide Synthase (CNOS), Nos1 (gene 24598) (UniProt P29476). The experiment is described as follows: NVS_ENZ_rCNOS: NovaScreen (NVS) Enzymatic Assay for rat Constitutive Nitric Oxide Synthase (CNOS) (AID 2283236). A digest of the protocol: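 Single 25 uM duplicate screen, then concentration series to 50 uM for chemicals meeting threshold. Rat brain membrane-derived CNOS activity detected radiometrically by filtration and scintillation counting, 1 h after compound addition; DMSO as baseline.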

Records with an inconclusive call do not appear. The source made the active and inactive calls. How the source made its calls: active means hit-call score of the fitted dose curve at least 0.9, where 1 is the maximum; inconclusive means response in the unintended direction; inactive means score below 0.9.

By AC50 is commonly meant the midpoint of the concentration-response curve, whichever way the signal moves.

Chain of human Adrenergic, Alpha 2c Receptor (Adra2C), ADRA2C (gene 152) (P18825 whole entry, looked up): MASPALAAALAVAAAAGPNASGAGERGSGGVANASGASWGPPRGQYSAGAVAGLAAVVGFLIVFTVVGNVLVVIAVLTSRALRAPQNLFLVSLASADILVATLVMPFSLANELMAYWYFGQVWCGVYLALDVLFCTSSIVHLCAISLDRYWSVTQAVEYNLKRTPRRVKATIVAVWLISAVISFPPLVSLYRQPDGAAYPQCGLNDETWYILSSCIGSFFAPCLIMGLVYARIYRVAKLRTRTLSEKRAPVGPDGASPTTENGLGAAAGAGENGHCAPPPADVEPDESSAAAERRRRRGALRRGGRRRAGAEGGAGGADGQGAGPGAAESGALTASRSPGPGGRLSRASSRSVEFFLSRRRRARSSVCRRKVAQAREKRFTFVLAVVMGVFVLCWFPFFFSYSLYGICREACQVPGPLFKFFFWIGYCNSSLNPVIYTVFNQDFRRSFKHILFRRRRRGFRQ
Chain of rat Constitutive Nitric Oxide Synthase (CNOS), Nos1 (gene 24598) (P29476 whole entry, looked up): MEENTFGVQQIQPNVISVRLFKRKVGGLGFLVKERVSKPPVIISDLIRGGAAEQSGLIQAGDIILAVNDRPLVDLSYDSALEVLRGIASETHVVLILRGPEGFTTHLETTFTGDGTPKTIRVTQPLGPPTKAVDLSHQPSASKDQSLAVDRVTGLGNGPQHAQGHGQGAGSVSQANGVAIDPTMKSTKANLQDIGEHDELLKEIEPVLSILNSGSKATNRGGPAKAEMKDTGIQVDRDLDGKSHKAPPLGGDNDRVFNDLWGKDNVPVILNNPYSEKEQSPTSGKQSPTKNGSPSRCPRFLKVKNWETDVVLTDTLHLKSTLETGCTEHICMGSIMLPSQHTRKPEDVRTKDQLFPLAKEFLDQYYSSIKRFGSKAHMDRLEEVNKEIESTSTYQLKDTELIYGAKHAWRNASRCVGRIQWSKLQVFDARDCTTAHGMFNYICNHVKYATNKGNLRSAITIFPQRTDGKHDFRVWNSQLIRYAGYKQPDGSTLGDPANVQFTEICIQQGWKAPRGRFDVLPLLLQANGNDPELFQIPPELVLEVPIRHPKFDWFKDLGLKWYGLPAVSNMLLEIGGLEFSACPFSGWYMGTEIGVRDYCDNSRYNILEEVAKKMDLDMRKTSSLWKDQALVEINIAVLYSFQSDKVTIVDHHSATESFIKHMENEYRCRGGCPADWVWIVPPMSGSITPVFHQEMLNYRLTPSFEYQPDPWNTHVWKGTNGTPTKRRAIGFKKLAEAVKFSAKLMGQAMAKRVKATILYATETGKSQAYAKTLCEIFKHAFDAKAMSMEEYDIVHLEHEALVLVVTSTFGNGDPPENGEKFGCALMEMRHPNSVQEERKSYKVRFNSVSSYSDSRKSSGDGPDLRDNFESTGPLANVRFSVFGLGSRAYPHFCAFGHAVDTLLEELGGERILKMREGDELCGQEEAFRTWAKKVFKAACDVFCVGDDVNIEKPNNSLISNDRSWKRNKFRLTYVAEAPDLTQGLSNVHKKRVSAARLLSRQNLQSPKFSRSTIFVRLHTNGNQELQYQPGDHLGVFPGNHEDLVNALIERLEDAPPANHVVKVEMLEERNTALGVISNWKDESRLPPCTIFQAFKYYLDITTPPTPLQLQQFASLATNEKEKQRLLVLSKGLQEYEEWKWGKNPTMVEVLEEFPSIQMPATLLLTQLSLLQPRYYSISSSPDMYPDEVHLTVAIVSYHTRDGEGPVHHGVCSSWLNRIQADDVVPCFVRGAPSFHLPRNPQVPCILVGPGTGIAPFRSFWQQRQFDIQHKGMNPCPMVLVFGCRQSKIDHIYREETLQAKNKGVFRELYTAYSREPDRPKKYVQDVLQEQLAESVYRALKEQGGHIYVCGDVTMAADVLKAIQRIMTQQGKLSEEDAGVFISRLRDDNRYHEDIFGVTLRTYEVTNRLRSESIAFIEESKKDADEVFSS
Chain of human Serotonin, 5-Hydroxytryptamine Receptor 6 (5HT6), HTR6 (gene 3362) (P50406 whole entry, looked up): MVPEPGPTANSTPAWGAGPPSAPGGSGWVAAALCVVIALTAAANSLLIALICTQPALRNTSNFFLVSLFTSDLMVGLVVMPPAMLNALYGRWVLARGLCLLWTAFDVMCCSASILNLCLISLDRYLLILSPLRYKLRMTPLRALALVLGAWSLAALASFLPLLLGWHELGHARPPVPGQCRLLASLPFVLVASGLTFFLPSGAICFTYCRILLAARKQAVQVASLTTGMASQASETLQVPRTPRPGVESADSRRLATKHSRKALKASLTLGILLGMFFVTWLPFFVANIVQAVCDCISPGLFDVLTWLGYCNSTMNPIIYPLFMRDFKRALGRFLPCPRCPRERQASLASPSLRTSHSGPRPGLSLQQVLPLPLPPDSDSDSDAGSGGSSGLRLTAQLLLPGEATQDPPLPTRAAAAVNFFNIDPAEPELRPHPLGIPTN
Chain of sheep Cyclooxygenase-1 (Cox1), PTGS1 (gene 443551) (P05979 whole entry, looked up): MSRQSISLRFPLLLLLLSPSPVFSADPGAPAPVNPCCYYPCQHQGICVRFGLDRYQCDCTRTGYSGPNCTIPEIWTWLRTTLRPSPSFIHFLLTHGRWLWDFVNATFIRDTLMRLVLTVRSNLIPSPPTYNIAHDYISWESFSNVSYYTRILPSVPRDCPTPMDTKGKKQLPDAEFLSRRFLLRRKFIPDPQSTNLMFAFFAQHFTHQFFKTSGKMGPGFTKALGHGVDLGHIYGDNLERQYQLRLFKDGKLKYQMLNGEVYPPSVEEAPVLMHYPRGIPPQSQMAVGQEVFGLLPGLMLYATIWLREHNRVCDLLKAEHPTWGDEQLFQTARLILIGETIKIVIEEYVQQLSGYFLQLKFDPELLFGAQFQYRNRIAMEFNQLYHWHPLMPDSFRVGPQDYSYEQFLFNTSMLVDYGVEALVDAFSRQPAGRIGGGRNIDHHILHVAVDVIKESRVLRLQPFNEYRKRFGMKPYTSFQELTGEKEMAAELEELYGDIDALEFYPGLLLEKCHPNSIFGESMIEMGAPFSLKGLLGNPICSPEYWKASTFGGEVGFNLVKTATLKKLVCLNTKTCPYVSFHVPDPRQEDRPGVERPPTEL
Chain of guinea pig Opioid, Kappa 1 Receptor (OpiateK), OPRK1 (gene 100135587) (P41144 whole entry, looked up): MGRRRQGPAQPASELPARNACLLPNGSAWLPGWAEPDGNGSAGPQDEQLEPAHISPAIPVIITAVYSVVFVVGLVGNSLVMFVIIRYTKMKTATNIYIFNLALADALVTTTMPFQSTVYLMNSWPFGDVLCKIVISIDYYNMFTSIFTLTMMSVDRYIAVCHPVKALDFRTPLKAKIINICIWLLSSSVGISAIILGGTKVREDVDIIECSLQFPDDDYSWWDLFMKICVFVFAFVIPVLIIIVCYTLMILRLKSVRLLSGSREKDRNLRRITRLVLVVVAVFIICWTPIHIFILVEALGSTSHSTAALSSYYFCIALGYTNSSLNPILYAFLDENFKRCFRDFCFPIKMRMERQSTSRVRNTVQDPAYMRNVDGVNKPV
Chain of human Adrenergic, Alpha 2A Receptor (Adra2A), ADRA2A (gene 150) (P08913 whole entry, looked up): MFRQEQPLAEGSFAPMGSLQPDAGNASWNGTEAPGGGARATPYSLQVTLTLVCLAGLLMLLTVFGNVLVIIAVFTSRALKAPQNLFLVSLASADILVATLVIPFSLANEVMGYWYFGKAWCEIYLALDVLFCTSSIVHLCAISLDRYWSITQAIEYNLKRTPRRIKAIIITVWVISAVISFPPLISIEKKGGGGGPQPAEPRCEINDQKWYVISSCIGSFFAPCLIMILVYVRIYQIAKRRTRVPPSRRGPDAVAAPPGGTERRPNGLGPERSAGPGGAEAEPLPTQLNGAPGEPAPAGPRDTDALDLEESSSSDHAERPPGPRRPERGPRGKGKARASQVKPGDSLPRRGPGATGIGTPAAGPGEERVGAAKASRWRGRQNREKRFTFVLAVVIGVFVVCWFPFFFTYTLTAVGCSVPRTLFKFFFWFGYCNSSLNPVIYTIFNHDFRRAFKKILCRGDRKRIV
Chain of human Adenosine A1 Receptor (AdoRA1), ADORA1 (gene 134) (P30542 whole entry, looked up): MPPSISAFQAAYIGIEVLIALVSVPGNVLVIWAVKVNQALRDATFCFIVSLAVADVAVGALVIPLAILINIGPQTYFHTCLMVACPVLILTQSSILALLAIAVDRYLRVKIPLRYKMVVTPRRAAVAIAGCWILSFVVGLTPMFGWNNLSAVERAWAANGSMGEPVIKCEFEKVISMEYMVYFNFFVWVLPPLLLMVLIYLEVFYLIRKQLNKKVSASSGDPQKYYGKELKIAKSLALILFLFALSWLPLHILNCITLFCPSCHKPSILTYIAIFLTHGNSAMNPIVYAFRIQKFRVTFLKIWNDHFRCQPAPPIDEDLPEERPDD
Chain of human Serotonin, 5-Hydroxytryptamine Receptor 7 (5HT7), HTR7 (gene 3363) (P34969 whole entry, looked up): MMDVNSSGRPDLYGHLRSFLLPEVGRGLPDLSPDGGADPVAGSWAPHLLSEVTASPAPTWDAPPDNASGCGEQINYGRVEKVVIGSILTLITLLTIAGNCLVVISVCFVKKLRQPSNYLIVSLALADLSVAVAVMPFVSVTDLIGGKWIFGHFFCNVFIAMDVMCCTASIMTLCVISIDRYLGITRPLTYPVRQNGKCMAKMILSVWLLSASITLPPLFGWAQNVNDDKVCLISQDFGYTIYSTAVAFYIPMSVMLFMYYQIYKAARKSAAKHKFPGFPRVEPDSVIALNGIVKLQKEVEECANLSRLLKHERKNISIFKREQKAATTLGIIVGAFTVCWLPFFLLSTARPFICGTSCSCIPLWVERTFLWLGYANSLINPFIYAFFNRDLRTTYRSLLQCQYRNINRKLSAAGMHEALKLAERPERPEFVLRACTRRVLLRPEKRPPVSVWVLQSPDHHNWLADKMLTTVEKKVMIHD
Chain of human Adenosine A2a Receptor (AdoRA2a), ADORA2A (gene 135) (P29274 whole entry, looked up): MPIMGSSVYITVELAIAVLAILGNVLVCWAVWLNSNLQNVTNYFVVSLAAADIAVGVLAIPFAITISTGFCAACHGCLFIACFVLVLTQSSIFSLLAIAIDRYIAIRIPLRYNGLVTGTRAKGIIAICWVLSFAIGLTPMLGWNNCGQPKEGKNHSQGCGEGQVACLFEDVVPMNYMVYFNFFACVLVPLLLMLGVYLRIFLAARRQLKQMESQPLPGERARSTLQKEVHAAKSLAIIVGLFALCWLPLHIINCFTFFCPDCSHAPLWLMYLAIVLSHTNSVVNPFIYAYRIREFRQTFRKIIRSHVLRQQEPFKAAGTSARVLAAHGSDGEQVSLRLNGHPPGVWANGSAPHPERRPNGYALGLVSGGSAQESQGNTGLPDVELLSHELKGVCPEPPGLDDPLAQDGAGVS

As to `CCc1ccc(O)c(C(C)(C)C)c1`, the call in [1] was inactive.

As to `OCC(CO)(CO)CO`, the compound was classed as inactive in experiment [2].

`COc1cc(C(C)C)c2c(c1)S(=O)(=O)N(COc1cc(=O)n3cccc(OCCN4CCCCC4)c3n1)C2=O`: the result in [3] was inactive. Moreover, the AC50 was 2.22 µM (active) in [4]; 5.55 µM (active) in experiment [5]; 2.55 µM (active) in [6]; 2.83 µM (active) in experiment [7]; 0.424 µM (active) in experiment [8].

Take `C=CCc1cc(S(=O)(=O)c2ccc(O)c(CC=C)c2)ccc1O`: the AC50 in experiment [9] was 1.07 µM (active); in experiment [10], 16.7 µM (active); in experiment [11], 25 µM (active); in experiment [6], 0.0408 µM (active); in experiment [12], 3.19 µM (active); in experiment [13], 9.39 µM (active). In addition, the AC50 is 15.6 µM (active) in experiment [1], 20.1 µM (active) in experiment [14] and 8.06 µM (active) in experiment [8].

Regarding `CCn1nc(C)c2c1C(=O)NCC(c1ccc(O)cc1)=N2`, the call in experiment [15], in experiment [5], in [6], in experiment [12], in experiment [7] and in [8] was inactive. In addition, the concentration at half-maximal activity (AC50) is 25 µM (active) in experiment [13] and 10.2 µM (active) in experiment [1].

On to `O=C(N[C@H](CO)[C@H](O)c1ccc([N+](=O)[O-])cc1)C(Cl)Cl`, for which the call in experiment [9] was inactive.

For `CCCCCCCC/C=C\CCCCCCCC(=O)OC[C@@H](O)[C@H]1OC[C@H](O)[C@H]1O`, in [16], the call was inactive. Also, the AC50 in experiment [14] was 43.1 µM (active).

In the case of `CCN(CC)C(=S)SSC(=S)N(CC)CC`, the call in experiment [10] and in experiment [5] was inactive. Also, the half-maximal activity concentration (AC50) in experiment [17] was 1.24 µM (active); in experiment [6], 8.33 µM (active); in experiment [13], 13.5 µM (active); in experiment [14], 2.55 µM (active).

On to `NNC(=O)c1ccncc1`, for which the call in [7] was inactive.

Turning to `CCCC(CCC)C(=O)O`, the outcome in experiment [3] was inactive.

With `Cc1nccn1-c1ccc(Sc2cccc(C3(C(N)=O)CCOCC3)c2)cc1`, the concentration at half-maximal activity (AC50) in experiment [18] is 8.42 µM (active); in experiment [4], 25 µM (active); in [5] it was 2.06 µM (active); in experiment [1], 4.51 µM (active). Moreover, the call in [12] was inactive.

As to `CCCCC(CC)C(=O)OCCOCCOCCOC(=O)C(CC)CCCC` (stereo unspecified), the AC50 in experiment [19] is 5.94 µM (active).

Consider `O=C1CN(N=Cc2ccc([N+](=O)[O-])o2)C(=O)N1`, for which the compound was classed as inactive in experiment [19] and in [9].

In the case of `OCc1c[nH]c2ccccc12`, the AC50 in experiment [9] was 25 µM (active). The compound was classed as inactive in [1].

Regarding `Cc1ncc([C@@H](CCCCCCc2ccc3c(n2)NCCC3)CC(=O)O)cn1`, the AC50 in experiment [7] is 13.7 µM (active); in experiment [8], 16.2 µM (active).

For `c1ccc2cc3ccccc3cc2c1`, in [6], the outcome was inactive.

Regarding `O=C(NO)C1(NS(=O)(=O)c2ccc(Oc3ccc(F)cc3)cc2)CCOCC1`, the AC50 in [18] was 7.03 µM (active); in [7], 25 µM (active).

Regarding `CCCCCCCCCCCCCCO`, in experiment [19], the concentration at half-maximal activity (AC50) is 11.7 µM (active).

Take `O=C(O)c1cccc(C[C@@H]2COc3ccc(OCc4nc5cc(F)ccc5s4)cc3[C@@H]2O)c1`: in [19], the result was inactive.

Regarding `CC(C)C(=O)Nc1ccc([N+](=O)[O-])c(C(F)(F)F)c1`, the call in [3] and in experiment [12] was inactive. Further, the AC50 in experiment [6] was 4.5 µM (active).

The record behind these values is PubChem BioAssay (EPA / NIEHS).
